According to PubChem BioAssay (EPA / NIEHS):
Calls of active or inactive are those of the source. How the source made its calls: active means hit-call score of the fitted dose curve at least 0.9, where 1 is the maximum; inactive means score below 0.9.

Read-out: Thrombomodulin, THBD (gene 7056)
Experiment: BSK_CASM3C_Thrombomodulin: BioMAP Diversity Plus: CASM3C Assay for Thrombomodulin Biomarker Activity (AID 2283051);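 further: thrombomodulin protein level measured by ELISA 24 h after dosing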
Conditions: primary human coronary artery smooth muscle cells; actives raise or lower the signal

Row | Structure (SMILES) | outcome | AC50
1 | O=C(O)C1C2CCC(O2)C1C(=O)O (configuration not stated) | inactive | –
2 | Nc1ccc(Cl)cc1N | – | 5.73 µM (active)
3 | OCCCl | inactive | –
4 | c1ccc2c(c1)-c1cccc3cccc-2c13 | inactive | –
5 | CCCCCCCCn1sccc1=O | – | 35.8 µM (active)
6 | c1ccc(C2CO2)cc1 (configuration not stated) | inactive | –
7 | CC(C)(C)OOC(C)(C)CCC(C)(C)OOC(C)(C)C | inactive | –
8 | c1ccc2c(c1)oc1ccccc12 | inactive | –
9 | CN(C)c1ccc(C(=O)c2ccc(N(C)C)cc2)cc1 | inactive | –
10 | Oc1ccccc1Cl | inactive | –
11 | Clc1ccccc1Cl | inactive | –
12 | O=C(N[C@H](c1ccccc1)[C@@H]1CN2CCC1CC2)c1c(Cl)ccc(C(F)(F)F)c1Cl | inactive | –
13 | ClCCOCCCl | inactive | –
14 | Cc1ccc([N+](=O)[O-])cc1 | inactive | –
15 | CO[C@@H]1[C@H](OC(=O)NC(=O)CCl)CC[C@]2(CO2)[C@H]1[C@@]1(C)O[C@@H]1CC=C(C)C | inactive | –
16 | Nc1ccc([N+](=O)[O-])cc1 | inactive | –
17 | Nc1ccc(Oc2ccc(N)cc2)cc1 | inactive | –
18 | CC(C)(O)c1cnn2c(-c3ccc(F)c(-c4c(F)cccc4C#N)c3)cnc2n1 | inactive | –
19 | OCCCBr | inactive | –
20 | [O-][Cl+]O | inactive | –
21 | C1=Cc2cccc3cccc1c23 | inactive | –
22 | CN(C)C(=O)Nc1ccc(Cl)cc1 | inactive | –
23 | ClC1=C(Cl)C2(Cl)C3C(Cl)C=CC3C1(Cl)C2(Cl)Cl (configuration not stated) | inactive | –
24 | Cc1ccc(N=C=O)cc1N=C=O | inactive | –
25 | O=Cc1ccco1 | inactive | –
26 | CCCSC(=O)N(CCC)CCC | inactive | –
27 | Clc1ccc(Cl)c(Cl)c1 | inactive | –
28 | CCC12COCN1COC2 | inactive | –

Read-out: Tissue Factor, F3 (gene 2152)
Experiment: BSK_CASM3C_TissueFactor: BioMAP Diversity Plus: CASM3C Assay for Tissue Factor Biomarker Activity (AID 2283052);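 further: cell surface tissue factor protein level read by ELISA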
Conditions: primary human coronary artery smooth muscle cells; actives raise or lower the signal

Row | Structure (SMILES) | outcome | AC50
29 | O=C(O)C1C2CCC(O2)C1C(=O)O (configuration not stated) | inactive | –
30 | Nc1ccc(Cl)cc1N | inactive | –
31 | OCCCl | inactive | –
32 | c1ccc2c(c1)-c1cccc3cccc-2c13 | inactive | –
33 | CCCCCCCCn1sccc1=O | – | 14.2 µM (active)
34 | c1ccc(C2CO2)cc1 (configuration not stated) | inactive | –
35 | CC(C)(C)OOC(C)(C)CCC(C)(C)OOC(C)(C)C | inactive | –
36 | c1ccc2c(c1)oc1ccccc12 | inactive | –
37 | CN(C)c1ccc(C(=O)c2ccc(N(C)C)cc2)cc1 | inactive | –
38 | Oc1ccccc1Cl | inactive | –
39 | Clc1ccccc1Cl | inactive | –
40 | O=C(N[C@H](c1ccccc1)[C@@H]1CN2CCC1CC2)c1c(Cl)ccc(C(F)(F)F)c1Cl | inactive | –
41 | ClCCOCCCl | inactive | –
42 | Cc1ccc([N+](=O)[O-])cc1 | inactive | –
43 | CO[C@@H]1[C@H](OC(=O)NC(=O)CCl)CC[C@]2(CO2)[C@H]1[C@@]1(C)O[C@@H]1CC=C(C)C | inactive | –
44 | Nc1ccc([N+](=O)[O-])cc1 | inactive | –
45 | Nc1ccc(Oc2ccc(N)cc2)cc1 | inactive | –
46 | CC(C)(O)c1cnn2c(-c3ccc(F)c(-c4c(F)cccc4C#N)c3)cnc2n1 | inactive | –
47 | OCCCBr | inactive | –
48 | [O-][Cl+]O | inactive | –
49 | C1=Cc2cccc3cccc1c23 | inactive | –
50 | CN(C)C(=O)Nc1ccc(Cl)cc1 | inactive | –
51 | ClC1=C(Cl)C2(Cl)C3C(Cl)C=CC3C1(Cl)C2(Cl)Cl (configuration not stated) | – | 29.3 µM (active)
52 | Cc1ccc(N=C=O)cc1N=C=O | inactive | –
53 | O=Cc1ccco1 | inactive | –
54 | CCCSC(=O)N(CCC)CCC | inactive | –
55 | Clc1ccc(Cl)c(Cl)c1 | inactive | –
56 | CCC12COCN1COC2 | inactive | –

Read-out: Interferon-gamma inducible Protein 10 (IP10), CXCL10 (gene 3627)
Experiment: BSK_hDFCGF_IP10: BioMAP Diversity Plus: hDFCGF Assay for Interferon-gamma inducible Protein 10 (IP10) Biomarker Activity (AID 2283053)
Conditions: primary human foreskin fibroblasts; actives raise or lower the signal
Method in brief: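 Chemical-treated human skin fibroblasts (primary) were sampled at 24 h for IP-10 by ELISA. Both increases and decreases relative to DMSO were scored.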

Row | Structure (SMILES) | outcome | AC50
57 | O=C(O)C1C2CCC(O2)C1C(=O)O (configuration not stated) | inactive | –
58 | Nc1ccc(Cl)cc1N | inactive | –
59 | OCCCl | inactive | –
60 | c1ccc2c(c1)-c1cccc3cccc-2c13 | inactive | –
61 | CCCCCCCCn1sccc1=O | – | 0.626 µM (active)
62 | c1ccc(C2CO2)cc1 (configuration not stated) | inactive | –
63 | CC(C)(C)OOC(C)(C)CCC(C)(C)OOC(C)(C)C | inactive | –
64 | c1ccc2c(c1)oc1ccccc12 | inactive | –
65 | CN(C)c1ccc(C(=O)c2ccc(N(C)C)cc2)cc1 | inactive | –
66 | Oc1ccccc1Cl | inactive | –
67 | Clc1ccccc1Cl | inactive | –
68 | O=C(N[C@H](c1ccccc1)[C@@H]1CN2CCC1CC2)c1c(Cl)ccc(C(F)(F)F)c1Cl | – | 16.3 µM (active)
69 | ClCCOCCCl | inactive | –
70 | Cc1ccc([N+](=O)[O-])cc1 | inactive | –
71 | CO[C@@H]1[C@H](OC(=O)NC(=O)CCl)CC[C@]2(CO2)[C@H]1[C@@]1(C)O[C@@H]1CC=C(C)C | – | 5.48 µM (active)
72 | Nc1ccc([N+](=O)[O-])cc1 | inactive | –
73 | Nc1ccc(Oc2ccc(N)cc2)cc1 | inactive | –
74 | CC(C)(O)c1cnn2c(-c3ccc(F)c(-c4c(F)cccc4C#N)c3)cnc2n1 | inactive | –
75 | OCCCBr | inactive | –
76 | [O-][Cl+]O | inactive | –
77 | C1=Cc2cccc3cccc1c23 | inactive | –
78 | CN(C)C(=O)Nc1ccc(Cl)cc1 | inactive | –
79 | ClC1=C(Cl)C2(Cl)C3C(Cl)C=CC3C1(Cl)C2(Cl)Cl (configuration not stated) | – | 8.86 µM (active)
80 | Cc1ccc(N=C=O)cc1N=C=O | inactive | –
81 | O=Cc1ccco1 | inactive | –
82 | CCCSC(=O)N(CCC)CCC | inactive | –
83 | Clc1ccc(Cl)c(Cl)c1 | inactive | –
84 | CCC12COCN1COC2 | inactive | –

Read-out: Urokinase-type plasminogen activator receptor (uPAR), PLAUR (gene 5329)
Experiment: BSK_CASM3C_uPAR: BioMAP Diversity Plus: CASM3C Assay for Urokinase-type plasminogen activator receptor (uPAR) Biomarker Activity (AID 2283054);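 further: cell-surface uPAR protein level quantified by ELISA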
Conditions: primary human coronary artery smooth muscle cells; actives raise or lower the signal

Row | Structure (SMILES) | outcome | AC50
85 | O=C(O)C1C2CCC(O2)C1C(=O)O (configuration not stated) | inactive | –
86 | Nc1ccc(Cl)cc1N | inactive | –
87 | OCCCl | inactive | –
88 | c1ccc2c(c1)-c1cccc3cccc-2c13 | inactive | –
89 | CCCCCCCCn1sccc1=O | – | 11.5 µM (active)
90 | c1ccc(C2CO2)cc1 (configuration not stated) | inactive | –
91 | CC(C)(C)OOC(C)(C)CCC(C)(C)OOC(C)(C)C | inactive | –
92 | c1ccc2c(c1)oc1ccccc12 | inactive | –
93 | CN(C)c1ccc(C(=O)c2ccc(N(C)C)cc2)cc1 | inactive | –
94 | Oc1ccccc1Cl | inactive | –
95 | Clc1ccccc1Cl | inactive | –
96 | O=C(N[C@H](c1ccccc1)[C@@H]1CN2CCC1CC2)c1c(Cl)ccc(C(F)(F)F)c1Cl | inactive | –
97 | ClCCOCCCl | inactive | –
98 | Cc1ccc([N+](=O)[O-])cc1 | inactive | –
99 | CO[C@@H]1[C@H](OC(=O)NC(=O)CCl)CC[C@]2(CO2)[C@H]1[C@@]1(C)O[C@@H]1CC=C(C)C | inactive | –
100 | Nc1ccc([N+](=O)[O-])cc1 | inactive | –
101 | Nc1ccc(Oc2ccc(N)cc2)cc1 | inactive | –
102 | CC(C)(O)c1cnn2c(-c3ccc(F)c(-c4c(F)cccc4C#N)c3)cnc2n1 | inactive | –
103 | OCCCBr | inactive | –
104 | [O-][Cl+]O | inactive | –
105 | C1=Cc2cccc3cccc1c23 | inactive | –
106 | CN(C)C(=O)Nc1ccc(Cl)cc1 | inactive | –
107 | ClC1=C(Cl)C2(Cl)C3C(Cl)C=CC3C1(Cl)C2(Cl)Cl (configuration not stated) | – | 31.8 µM (active)
108 | Cc1ccc(N=C=O)cc1N=C=O | inactive | –
109 | O=Cc1ccco1 | inactive | –
110 | CCCSC(=O)N(CCC)CCC | inactive | –
111 | Clc1ccc(Cl)c(Cl)c1 | inactive | –
112 | CCC12COCN1COC2 | inactive | –
